Experimental data: PubChem BioAssay (EPA / NIEHS)
Where “and” joins values, the source holds several entries; their conditions need not be identical. Identical values can stand only once. Results filed as inconclusive are left out. Some compounds were tested as several samples or in several runs, with calls that do not always agree. Calls of active or inactive are those of the source. The calls were made as follows, unless noted: active = hit-call score of the fitted dose curve at least 0.9, where 1 is the maximum; inactive = score below 0.9.

Key:
[1] = molecular target: Oxysterols receptor LXR-beta (Homo sapiens) (UniProt P55055); assay: ATG_LXRb_TRANS: Attagene TRANS-FACTORIAL HepG2 Assay for human Liver X Receptor beta (LXRb) (AID 2282981; active = hit-call score of the fitted dose curve at least 0.9, where 1 is the maximum); details: HepG2 Attagene TRANS GAL4-LXRb reporter, mRNA
Oxysterols receptor LXR-beta (Homo sapiens), sequence (P55055 whole entry, looked up, the tested form may be a part): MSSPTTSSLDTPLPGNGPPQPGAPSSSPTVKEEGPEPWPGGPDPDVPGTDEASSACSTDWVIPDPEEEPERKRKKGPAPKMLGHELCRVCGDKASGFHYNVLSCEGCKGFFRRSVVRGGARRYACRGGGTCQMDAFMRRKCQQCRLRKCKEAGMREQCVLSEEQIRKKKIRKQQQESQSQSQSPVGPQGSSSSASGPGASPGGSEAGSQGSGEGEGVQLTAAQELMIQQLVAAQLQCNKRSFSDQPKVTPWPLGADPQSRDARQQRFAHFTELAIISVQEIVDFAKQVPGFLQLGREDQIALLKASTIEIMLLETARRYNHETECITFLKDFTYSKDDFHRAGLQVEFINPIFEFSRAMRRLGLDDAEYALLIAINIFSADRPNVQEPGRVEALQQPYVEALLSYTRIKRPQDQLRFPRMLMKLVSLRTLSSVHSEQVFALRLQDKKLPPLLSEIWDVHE
How it was run: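 HepG2 cells transiently transfected with multiple reporter transcription units carrying chimeric NR-Gal4 proteins acting on GAL4-UAS reporters; compound exposure 24 h. Reporter mRNA quantified by RT-PCR, 6-FAM labelling, HpaI digestion and capillary electrophoresis; gain of signal versus DMSO.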

[2] = molecular target: Hepatocyte nuclear factor 4-alpha (Homo sapiens) (UniProt P41235); assay: ATG_HNF4a_TRANS: Attagene TRANS-FACTORIAL HepG2 Assay for human Hepatocyte Nuclear Factor 4 alpha (HNF4a) (AID 2282982; active = hit-call score of the fitted dose curve at least 0.9, where 1 is the maximum); details: HepG2 HNF4a transactivation reporter, mRNA readout
Hepatocyte nuclear factor 4-alpha (Homo sapiens), sequence (P41235 whole entry, looked up, the tested form may be a part): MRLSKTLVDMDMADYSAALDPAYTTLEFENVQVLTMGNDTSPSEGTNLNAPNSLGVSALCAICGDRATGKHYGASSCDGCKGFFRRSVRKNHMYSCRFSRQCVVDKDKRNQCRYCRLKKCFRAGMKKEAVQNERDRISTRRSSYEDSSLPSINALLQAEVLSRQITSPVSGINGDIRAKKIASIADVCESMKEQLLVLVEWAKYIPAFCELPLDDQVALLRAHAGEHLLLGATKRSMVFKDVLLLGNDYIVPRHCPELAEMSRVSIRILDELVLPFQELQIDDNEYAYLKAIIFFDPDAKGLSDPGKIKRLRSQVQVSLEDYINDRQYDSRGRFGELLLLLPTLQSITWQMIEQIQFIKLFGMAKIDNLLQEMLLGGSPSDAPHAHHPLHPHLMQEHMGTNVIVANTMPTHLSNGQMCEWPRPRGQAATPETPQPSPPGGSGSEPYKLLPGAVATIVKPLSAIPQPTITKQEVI
How it was run: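 HepG2 cells transiently transfected with multiplexed GAL4-UAS reporter units responsive to chimeric NR-GAL4 proteins; compound exposure 24 h. Reporter mRNA quantified by RT-PCR, 6-FAM labelling, HpaI digestion and capillary electrophoresis; gain of signal versus DMSO baseline.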

[3] = ATG_M_06_TRANS: Attagene TRANS-FACTORIAL HepG2 Assay for M06 Transcription Factor (Internal Marker) (AID 2282983; active = hit-call score of the fitted dose curve at least 0.9, where 1 is the maximum;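 as to AC50: potency for rise in reporter mRNA above DMSO baseline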); details: HepG2 Attagene TRANS M06 internal marker reporter
How it was run: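 Internal-marker background readout from a multiplexed TRANS reporter system in HepG2; 24 h dosing; mRNA induction quantified by RT-PCR plus capillary electrophoresis fluorescence; DMSO as negative control and baseline.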

[4] = molecular target: Nuclear receptor subfamily 4 group A member 2 (Homo sapiens) (UniProt P43354); assay: ATG_NURR1_TRANS: Attagene TRANS-FACTORIAL HepG2 Assay for human Nuclear Receptor Related Protein 1 (NURR1) (AID 2282985; active = hit-call score of the fitted dose curve at least 0.9, where 1 is the maximum); details: HepG2 Attagene TRANS reporter, mRNA readout
Nuclear receptor subfamily 4 group A member 2 (Homo sapiens), sequence (P43354 whole entry, looked up, the tested form may be a part): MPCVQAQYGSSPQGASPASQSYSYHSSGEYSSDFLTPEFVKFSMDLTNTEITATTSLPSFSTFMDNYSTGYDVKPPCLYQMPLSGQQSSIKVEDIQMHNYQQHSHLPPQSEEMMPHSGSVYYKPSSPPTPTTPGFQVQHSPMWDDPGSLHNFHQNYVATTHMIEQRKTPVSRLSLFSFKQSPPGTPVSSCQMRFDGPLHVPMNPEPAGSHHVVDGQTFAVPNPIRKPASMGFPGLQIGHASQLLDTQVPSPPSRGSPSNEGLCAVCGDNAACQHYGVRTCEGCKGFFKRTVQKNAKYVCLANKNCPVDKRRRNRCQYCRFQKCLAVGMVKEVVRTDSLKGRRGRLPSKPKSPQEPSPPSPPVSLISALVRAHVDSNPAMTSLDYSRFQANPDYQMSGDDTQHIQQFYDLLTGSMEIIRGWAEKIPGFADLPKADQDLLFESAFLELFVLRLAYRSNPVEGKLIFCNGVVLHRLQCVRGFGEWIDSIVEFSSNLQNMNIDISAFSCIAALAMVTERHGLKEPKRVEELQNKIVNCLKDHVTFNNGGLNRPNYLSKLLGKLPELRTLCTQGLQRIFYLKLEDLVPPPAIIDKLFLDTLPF
How it was run: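 HepG2 cells transiently transfected with GAL4-UAS reporter units and chimeric NR-Gal4 constructs; chemical exposure 24 h. Reporter mRNA quantified by RT-PCR, fluorescent labelling and capillary electrophoresis; gain of signal fitted relative to DMSO baseline.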

[5] = molecular target: Transcriptional activator Myb (Homo sapiens) (UniProt P10242); assay: ATG_Myb_CIS: Attagene CIS-FACTORIAL HepG2 Assay for human Myeloblastosis (Myb) Proto-Oncogene Transcription Factor (AID 2282986); details: HepG2 Attagene CIS-FACTORIAL Myb reporter transcription; actives raise or lower the signal
Transcriptional activator Myb (Homo sapiens), sequence (P10242 whole entry, looked up): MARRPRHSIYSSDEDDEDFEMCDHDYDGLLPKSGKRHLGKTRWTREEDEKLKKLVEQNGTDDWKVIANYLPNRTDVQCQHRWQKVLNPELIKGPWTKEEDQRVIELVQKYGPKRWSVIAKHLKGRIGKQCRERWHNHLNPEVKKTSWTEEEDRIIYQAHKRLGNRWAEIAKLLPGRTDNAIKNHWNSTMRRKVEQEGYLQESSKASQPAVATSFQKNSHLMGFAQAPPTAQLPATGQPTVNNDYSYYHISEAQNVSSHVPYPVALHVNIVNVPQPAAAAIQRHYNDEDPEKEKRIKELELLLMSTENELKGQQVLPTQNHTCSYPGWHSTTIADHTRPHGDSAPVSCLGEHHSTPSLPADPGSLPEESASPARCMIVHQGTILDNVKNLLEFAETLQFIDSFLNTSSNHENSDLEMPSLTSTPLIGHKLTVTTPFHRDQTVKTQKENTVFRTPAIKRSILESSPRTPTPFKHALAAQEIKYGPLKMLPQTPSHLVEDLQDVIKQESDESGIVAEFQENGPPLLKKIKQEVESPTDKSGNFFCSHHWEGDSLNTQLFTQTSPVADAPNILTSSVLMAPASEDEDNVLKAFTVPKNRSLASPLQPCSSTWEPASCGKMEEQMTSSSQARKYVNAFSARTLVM
How it was run: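 Reporter transcript levels, quantified by fluorescent RT-PCR and capillary electrophoresis, serve as the read-out. Transfected HepG2 cells carrying cis-promoter reporter units are dosed for 24 hours, and curves are fitted bidirectionally against DMSO controls.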

[6] = ATG_NFI_CIS: Attagene CIS-FACTORIAL HepG2 Assay for human Nuclear Factor I (NFI) (AID 2282989); details: HepG2 cis-regulatory reporter, NFI response element transcription; actives raise or lower the signal
How it was run: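 Endogenous TF activity in HepG2 cells transiently transfected with cis-element-driven multiplexed reporter units, read 24 h after dosing. Reporter mRNA quantified by RT-PCR, 6-FAM labelling, HpaI digestion and capillary electrophoresis; bidirectional fit versus DMSO.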

[7] = molecular target: Myc proto-oncogene protein (Homo sapiens) (UniProt P01106); assay: ATG_Myc_CIS: Attagene CIS-FACTORIAL HepG2 Assay for human Myelocytomatosis (Myc) Proto-Oncogene Transcription Factor (AID 2282990); details: HepG2, Attagene cis-reporter transcription factor activity; actives raise or lower the signal
Myc proto-oncogene protein (Homo sapiens), sequence (P01106 whole entry, looked up): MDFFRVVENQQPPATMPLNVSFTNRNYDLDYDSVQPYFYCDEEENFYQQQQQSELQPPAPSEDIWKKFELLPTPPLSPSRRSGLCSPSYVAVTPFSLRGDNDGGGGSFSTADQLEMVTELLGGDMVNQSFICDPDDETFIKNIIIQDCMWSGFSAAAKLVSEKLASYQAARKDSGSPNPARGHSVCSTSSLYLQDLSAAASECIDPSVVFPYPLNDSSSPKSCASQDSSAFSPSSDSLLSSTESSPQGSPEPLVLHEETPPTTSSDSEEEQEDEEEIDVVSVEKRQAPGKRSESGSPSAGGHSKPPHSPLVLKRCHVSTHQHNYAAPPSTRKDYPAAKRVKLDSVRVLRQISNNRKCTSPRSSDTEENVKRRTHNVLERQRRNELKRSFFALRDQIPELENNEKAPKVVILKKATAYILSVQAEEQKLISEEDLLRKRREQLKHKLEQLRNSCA
How it was run: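 DMSO-normalised, bidirectionally fitted reporter mRNA signal. HepG2 cells transfected with cis reporter constructs, treated 24 h; transcripts detected by RT-PCR, 6-FAM primer extension and CE.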

[8] = ATG_NF_kB_CIS: Attagene CIS-FACTORIAL HepG2 Assay for human Nuclear Factor Kappa B (NF-kB) (AID 2282991); details: HepG2 Attagene cis-factorial NF-kB reporter mRNA; actives raise or lower the signal
How it was run: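 Transient MRTU transfection of human HepG2 liver cells → 24 h chemical exposure → total RNA, oligo(dT) RT → PCR, 6-FAM primer extension, HpaI digest 2 h 37 C → CE fragment analysis. Bidirectional fitting, DMSO negative control.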

[9] = ATG_NRF2_ARE_CIS: Attagene CIS-FACTORIAL HepG2 Assay for human Nuclear Factor Erythroid 2 Related Factor 2 (NFR2) response to Antioxidant Response Elements (ARE) (AID 2282992); details: HepG2 Attagene ARE/NRF2 reporter, transcription factor activity; actives raise or lower the signal;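 as to AC50: reporter mRNA level measured by RT-PCR and capillary electrophoresis fluorescence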
How it was run: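 Cis-factorial assay: transfected HepG2 reporter library, 24 h dosing, mRNA readout via RT-PCR/CE; DMSO-referenced bidirectional analysis.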

[10] = ATG_Oct_MLP_CIS: Attagene CIS-FACTORIAL HepG2 Assay for human Octamer-Binding Transcription Factor (Oct) (AID 2282993); details: HepG2 Attagene cis-factorial Oct reporter, mRNA; actives raise or lower the signal
How it was run: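 HepG2 cells transiently transfected with cis-element-driven reporter transcription units (endogenous TF activity); 24 h compound exposure. Reporter mRNA quantified by RT-PCR, 6-FAM labelling, HpaI digestion and capillary electrophoresis; bidirectional fit versus DMSO baseline.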

[11] = BSK_3C_TissueFactor: BioMAP Diversity Plus: 3C Assay for Tissue Factor Biomarker Activity (AID 2282997); details: BioMAP 3C HUVEC, tissue factor biomarker readout; actives raise or lower the signal
How it was run: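 Endothelial monolayers (human umbilical vein, primary) are dosed, incubated 24 h, and assayed for Tissue Factor by ELISA; DMSO serves as negative control for bidirectional fitting.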

[12] = BSK_3C_uPAR: BioMAP Diversity Plus: 3C Assay for Urokinase-type plasminogen activator receptor (uPAR) Biomarker Activity (AID 2282998); details: BioMAP 3C HUVEC, uPAR biomarker ELISA; actives raise or lower the signal
How it was run: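 Primary human umbilical vein endothelial cells, 3C system; surface uPAR measured by ELISA 24 h after dosing. Cytotoxicity via SRB total protein in parallel cultures; bidirectional fit against DMSO.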

[13] = BSK_3C_VCAM1: BioMAP Diversity Plus: 3C Assay for Vascular cell adhesion molecule 1 (VCAM1) Biomarker Activity (AID 2282999); details: BioMAP 3C HUVEC, VCAM1 ELISA, cytokine-stimulated; actives raise or lower the signal
How it was run: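 Human umbilical vein endothelial cells were dosed with compound for 24 h, after which cell-surface VCAM-1 was quantified by ELISA. Bidirectional curve fitting used DMSO as negative control and activity baseline.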

[14] = BSK_4H_Eotaxin3: BioMAP Diversity Plus: 4H Assay for Eotaxin 3 Biomarker Activity (AID 2283000); details: primary human endothelial cells (HUVEC); actives raise or lower the signal;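 as to outcome: CCL26 protein level quantified by ELISA in parallel with SRB cytotoxicity check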
How it was run: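 ELISA quantitation of CCL26 (Eotaxin-3) protein from chemically dosed human vascular endothelial cells at 24 h; increases and decreases both scored relative to DMSO-treated baseline.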

[15] = molecular target: Oxysterols receptor LXR-alpha (Homo sapiens) (UniProt Q13133); assay: ATG_LXRa_TRANS: Attagene TRANS-FACTORIAL HepG2 Assay for human Liver X Receptor alpha (LXRa) (AID 2282980; active = hit-call score of the fitted dose curve at least 0.9, where 1 is the maximum); details: HepG2 Attagene TRANS reporter, LXRa transactivation
Oxysterols receptor LXR-alpha (Homo sapiens), sequence (Q13133 whole entry, looked up, the tested form may be a part): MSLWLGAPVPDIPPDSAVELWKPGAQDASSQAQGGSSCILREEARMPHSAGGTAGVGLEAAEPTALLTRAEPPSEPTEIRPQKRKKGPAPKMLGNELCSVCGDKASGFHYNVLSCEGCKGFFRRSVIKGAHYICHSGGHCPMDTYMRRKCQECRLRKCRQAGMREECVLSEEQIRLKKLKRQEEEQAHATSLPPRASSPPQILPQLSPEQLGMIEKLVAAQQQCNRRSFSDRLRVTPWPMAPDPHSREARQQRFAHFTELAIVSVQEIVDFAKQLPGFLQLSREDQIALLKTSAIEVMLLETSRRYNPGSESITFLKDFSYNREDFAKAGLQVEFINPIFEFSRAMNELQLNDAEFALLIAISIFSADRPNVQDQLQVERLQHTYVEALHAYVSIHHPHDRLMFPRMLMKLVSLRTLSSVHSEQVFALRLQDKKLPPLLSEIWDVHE
How it was run: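 In this multiplexed TRANS system, compounds act on HepG2 cells carrying GAL4-UAS reporter units and a receptor-GAL4 fusion for 24 h. Induced reporter RNA is amplified, fluorescently labelled and sized by capillary electrophoresis, with DMSO as baseline.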

[16] = molecular target: Nuclear respiratory factor 1 (Homo sapiens) (UniProt Q16656); assay: ATG_NRF1_CIS: Attagene CIS-FACTORIAL HepG2 Assay for human Nuclear Respiratory Factor 1 (NRF1) Orphan Gene (AID 2282987); details: HepG2 NRF1 cis-element reporter, Attagene multiplex; actives raise or lower the signal
Nuclear respiratory factor 1 (Homo sapiens), sequence (Q16656 whole entry, looked up): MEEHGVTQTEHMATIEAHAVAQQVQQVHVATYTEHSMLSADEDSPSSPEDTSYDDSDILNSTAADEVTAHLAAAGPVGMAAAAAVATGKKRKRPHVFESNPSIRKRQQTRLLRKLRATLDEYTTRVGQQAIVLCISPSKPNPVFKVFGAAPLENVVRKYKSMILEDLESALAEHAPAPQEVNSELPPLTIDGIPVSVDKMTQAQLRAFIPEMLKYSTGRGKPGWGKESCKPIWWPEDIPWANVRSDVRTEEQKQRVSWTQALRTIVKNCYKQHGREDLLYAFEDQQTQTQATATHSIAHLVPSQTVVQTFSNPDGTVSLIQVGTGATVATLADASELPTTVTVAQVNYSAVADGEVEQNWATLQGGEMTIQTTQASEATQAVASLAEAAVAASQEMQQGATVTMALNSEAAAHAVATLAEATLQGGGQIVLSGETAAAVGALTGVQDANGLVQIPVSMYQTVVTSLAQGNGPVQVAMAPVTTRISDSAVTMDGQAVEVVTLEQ
How it was run: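 Multiplexed cis-reporter assay, HepG2 cells, 24 h treatment. Total RNA → oligo(dT) RT → PCR with reporter-specific primers → 6-FAM primer extension → HpaI cut → CE. Bidirectional fit vs DMSO.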

[17] = ATG_M_32_TRANS: Attagene TRANS-FACTORIAL HepG2 Assay for M32 Transcription Factor (Internal Marker) (AID 2282984; active = hit-call score of the fitted dose curve at least 0.9, where 1 is the maximum); details: HepG2 Attagene TRANS M32 internal marker reporter
How it was run: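 HepG2 cells transiently transfected with multiple GAL4-UAS reporter transcription units, dosed for 24 hours; reporter mRNA quantified by RT-PCR, 6-FAM primer extension, HpaI digestion and capillary electrophoresis. Gain-of-signal fitted versus DMSO baseline; internal background-control marker.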

[18] = ATG_M_61_TRANS: Attagene TRANS-FACTORIAL HepG2 Assay for M61 Transcription Factor (Internal Marker) (AID 2282988); details: HepG2 Attagene TRANS M61 internal marker reporter
How it was run: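 Background-control reporter transcript, measured after 24 h chemical exposure of transiently transfected HepG2 cells carrying multiple GAL4-UAS reporter units. Read-out by RT-PCR with 6-FAM primer extension and capillary electrophoresis, gain of signal versus DMSO.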

[19] = molecular target: Cellular tumor antigen p53 (Homo sapiens) (UniProt P04637); assay: ATG_p53_CIS: Attagene CIS-FACTORIAL HepG2 Assay for human p53 Transcription Factor (AID 2282994); details: HepG2 p53 cis-element reporter, Attagene mRNA; actives raise or lower the signal
Cellular tumor antigen p53 (Homo sapiens), sequence (P04637 whole entry, looked up): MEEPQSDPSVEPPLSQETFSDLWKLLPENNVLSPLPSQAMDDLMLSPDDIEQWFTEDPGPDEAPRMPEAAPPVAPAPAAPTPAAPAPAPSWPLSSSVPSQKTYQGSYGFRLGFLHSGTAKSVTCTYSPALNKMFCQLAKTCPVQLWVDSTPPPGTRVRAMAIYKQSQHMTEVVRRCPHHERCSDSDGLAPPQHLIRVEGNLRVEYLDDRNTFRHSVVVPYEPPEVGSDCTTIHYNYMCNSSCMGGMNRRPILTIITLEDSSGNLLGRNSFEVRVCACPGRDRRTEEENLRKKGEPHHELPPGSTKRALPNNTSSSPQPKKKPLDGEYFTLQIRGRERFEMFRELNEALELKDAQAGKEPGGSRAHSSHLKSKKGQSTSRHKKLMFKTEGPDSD
How it was run: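 Using HepG2 hepatoma cells carrying cis-acting multiplexed reporters, mRNA induction is detected after a 24 h exposure. Gain- and loss-of-signal responses are fitted relative to DMSO-treated cells.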

COc1cc(-c2ccc(N)c(OC)c2)ccc1N
outcome [1]: inactive | outcome [2]: inactive | outcome [3]: inactive | outcome [4]: inactive | outcome [5]: inactive | AC50 [6]: 79.8 µM (active) | outcome [6]: inactive | outcome [7]: inactive | outcome [8]: inactive | outcome [9]: inactive | AC50 [10]: 27.5 µM (active) and 28.5 µM (active) | AC50 [11]: 4.68 µM (active) and 3.97 µM (active) | outcome [12]: inactive | outcome [13]: inactive | outcome [14]: inactive

C(=NC1CCCCC1)=NC1CCCCC1
outcome [15]: inactive | outcome [2]: inactive | outcome [3]: inactive | outcome [5]: inactive | outcome [16]: inactive | outcome [6]: inactive | outcome [7]: inactive | outcome [8]: inactive | outcome [9]: inactive | AC50 [11]: 34 µM (active) | AC50 [12]: 9.69 µM (active) | AC50 [13]: 30.3 µM (active) | AC50 [14]: 6.27 µM (active)

COC(=O)Cc1ccccc1
outcome [15]: inactive | outcome [3]: inactive | outcome [17]: inactive | outcome [4]: inactive | outcome [5]: inactive | outcome [6]: inactive | outcome [7]: inactive | outcome [9]: inactive | outcome [10]: inactive | outcome [11]: inactive | outcome [12]: inactive | outcome [13]: inactive | outcome [14]: inactive

CCC[CH2][Sn]([CH2]CCC)([CH2]CCC)[O]C(=O)c1ccccc1
outcome [1]: inactive | AC50 [2]: 0.638 µM (active) | AC50 [3]: 0.703 µM (active) | outcome [17]: inactive | AC50 [4]: 0.0161 µM (active) | outcome [5]: inactive | outcome [16]: inactive | outcome [18]: inactive | outcome [6]: inactive | outcome [7]: inactive | outcome [8]: inactive | AC50 [9]: 0.188 µM (active) | outcome [10]: inactive | outcome [19]: inactive

BrCCBr
outcome [15]: inactive | outcome [1]: inactive | outcome [4]: inactive | outcome [5]: inactive | outcome [16]: inactive | outcome [6]: inactive | outcome [7]: inactive | outcome [8]: inactive | outcome [9]: inactive | outcome [19]: inactive | outcome [11]: inactive | outcome [12]: inactive | outcome [13]: inactive | outcome [14]: inactive

Cc1cc(=O)[nH]o1
outcome [1]: inactive | outcome [2]: inactive | outcome [3]: inactive | outcome [17]: inactive | outcome [5]: inactive | outcome [16]: inactive | outcome [6]: inactive | outcome [7]: inactive | outcome [8]: inactive | outcome [9]: inactive | outcome [10]: inactive | outcome [19]: inactive

CCCCOCCOC(C)=O
outcome [15]: inactive | outcome [3]: inactive | outcome [17]: inactive | outcome [5]: inactive | outcome [6]: inactive | outcome [7]: inactive | outcome [9]: inactive | outcome [10]: inactive | outcome [19]: inactive

O=[N+]([O-])c1ccc(O)c([N+](=O)[O-])c1
outcome [15]: inactive | outcome [1]: inactive | outcome [3]: inactive | outcome [5]: inactive | outcome [16]: inactive | outcome [6]: inactive | outcome [7]: inactive | outcome [8]: inactive | outcome [9]: inactive | outcome [19]: inactive | outcome [11]: inactive | outcome [12]: inactive | outcome [13]: inactive | outcome [14]: inactive

C1CCC(NC2CCCCC2)CC1
outcome [15]: inactive | outcome [17]: inactive | outcome [5]: inactive | outcome [16]: inactive | outcome [6]: inactive | outcome [7]: inactive | outcome [9]: inactive | outcome [10]: inactive | outcome [19]: inactive

COC(=O)c1sccc1S(=O)(=O)NC(=O)Nc1nc(C)nc(OC)n1
outcome [15]: inactive | outcome [1]: inactive | outcome [4]: inactive | outcome [5]: inactive | outcome [6]: inactive | outcome [7]: inactive | outcome [8]: inactive | outcome [9]: inactive | outcome [10]: inactive | outcome [19]: inactive | outcome [11]: inactive | outcome [12]: inactive | outcome [13]: inactive | outcome [14]: inactive
